Six1-Eya2 blk: inhibitors of human Six1/Eya2 interaction | Q15475+O00167 | AlphaScreen GST-Six1/His-Eya2 binding, biochemical; active compounds read low | activity change, % (test concentration not listed) | 360,000 tested, 0.56% active | AID 651725; in the data active = activity change below about -65%; inconclusive = mostly about -30% to -63%; also: % is scaled to controls: 0 for no effect and ±100 for the full control effect
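GST-Six1 + His-Eya2 (5X stock: 250/500 nM); Tris pH 8.0, 300 mM NaCl, 0.05% BSA, 0.02% Tween 20; GSH donor/Ni acceptor beads; 1 h 37 °C dark; AlphaScreen readout.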
JMJD2A Tudor inh: inhibitors of human JMJD2A Tudor domain. O75164. 390,000 tested, 4.4% active. Potency, µM (highest dose often 114 µM), for inactives: at the highest dose activity change, negative = inhibition, most hits filed as inhibitors. AlphaScreen JMJD2A-Tudor / H3K4me3 peptide binding; also: potency is read from the fitted curve at half-maximal effect; % is scaled to controls: 0 for no effect and ±100 for the full control effect; nearly all actives have a fitted effect of over 50% in size
Target sequence (O75164 whole entry, looked up, the tested form may be a part): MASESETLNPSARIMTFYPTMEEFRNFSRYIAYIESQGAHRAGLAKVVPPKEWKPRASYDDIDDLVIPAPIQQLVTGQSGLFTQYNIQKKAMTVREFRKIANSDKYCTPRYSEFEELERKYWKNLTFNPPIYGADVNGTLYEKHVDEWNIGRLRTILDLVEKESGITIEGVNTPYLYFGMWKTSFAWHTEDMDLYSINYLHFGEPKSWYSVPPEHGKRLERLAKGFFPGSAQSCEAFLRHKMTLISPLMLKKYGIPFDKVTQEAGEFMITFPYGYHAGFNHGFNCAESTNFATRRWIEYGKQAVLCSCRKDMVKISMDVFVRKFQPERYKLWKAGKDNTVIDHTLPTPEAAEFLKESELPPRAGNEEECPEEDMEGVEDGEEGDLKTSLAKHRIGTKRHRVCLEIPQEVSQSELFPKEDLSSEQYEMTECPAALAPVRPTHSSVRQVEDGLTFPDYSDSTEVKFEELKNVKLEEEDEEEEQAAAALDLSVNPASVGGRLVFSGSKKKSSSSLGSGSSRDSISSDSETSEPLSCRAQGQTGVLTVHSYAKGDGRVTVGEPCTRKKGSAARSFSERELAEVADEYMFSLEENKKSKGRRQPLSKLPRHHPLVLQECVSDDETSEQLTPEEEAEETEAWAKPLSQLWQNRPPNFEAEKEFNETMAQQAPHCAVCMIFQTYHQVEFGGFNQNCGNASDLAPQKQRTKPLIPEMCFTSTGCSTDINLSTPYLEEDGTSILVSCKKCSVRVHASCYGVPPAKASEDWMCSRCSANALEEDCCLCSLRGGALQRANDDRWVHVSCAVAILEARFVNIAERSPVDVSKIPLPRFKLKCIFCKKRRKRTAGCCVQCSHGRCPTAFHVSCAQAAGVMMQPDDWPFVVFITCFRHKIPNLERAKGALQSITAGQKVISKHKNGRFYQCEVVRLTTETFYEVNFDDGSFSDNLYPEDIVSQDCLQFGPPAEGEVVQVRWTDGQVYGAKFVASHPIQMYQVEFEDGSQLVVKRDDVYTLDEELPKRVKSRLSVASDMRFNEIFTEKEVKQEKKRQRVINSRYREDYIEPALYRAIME
HP1b binding inh: inhibitors of HP1-beta chromodomain binding to methylated histone tails | P83916 | AlphaScreen HP1-beta / biotin-H3K9me3 peptide binding | Potency, µM (titrated, usually from 114 µM), inactives show top-dose activity change, negative = inhibition, most hits filed as inhibitors | 390,000 tested, 0.56% active; also: potency is read from the fitted curve at half-maximal effect; nearly all actives have a fitted effect of over 70% in size
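HP1-beta protein (50 nM final) preincubated 30 min at room temperature with biotinylated H3(1-18)K9me3 peptide (50 nM) in PBS pH 7.4, 0.01% Tween-20, then compound added for 30 min. AlphaScreen streptavidin donor/nickel chelate acceptor beads (10 ug/mL final), 30 min dark, luminescence read.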
G9a inh: G9a (human) methyltransferase inhibition; Q96KQ7; G9a H3K9 monomethylation, AlphaScreen, 2 h; Potency, µM (series often up to 102 µM), inactives show at the highest dose activity, negative = inhibition, usual class: inhibitors; 350,000 tested, 8.8% active; also: potency is read from the fitted curve at half-maximal effect; % is scaled to controls: 0 for no effect and ±100 for the full control effect; nearly all actives have a fitted effect of over 75% in size
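AlphaScreen detection with an anti-monomethyl H3K9 antibody quantified product after a 2 h room-temperature reaction containing 500 nM biotinylated H3K9 peptide, 20 µM SAM and 20 nM enzyme, which had been preincubated 15 min with compound.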
BAZ2B inh: blocks human BAZ2B; Potency, µM (highest dose often 114 µM), without a hit: at the top dose activity change, negative = inhibition, actives largely listed as inhibitors; AID 504333; 360,000 tested, 4.4% active; AlphaScreen BAZ2B-H3K14Ac peptide displacement; also: potency is read from the fitted curve at half-maximal effect; % is scaled to controls: 0 for no effect and ±100 for the full control effect; nearly all actives have a fitted effect of over 60% in size
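AlphaScreen luminescence quantifies BAZ2B engagement of H3K14Ac peptide; the protein and biotinylated peptide are both at 50 nM final, buffer PBS pH 7.4 with 0.01% Tween-20, all steps at room temperature.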
CtBP-E1A inh: blocks the CtBP interaction with E1A; AlphaScreen GST-E1A/His-CtBP binding, 1536-well; active compounds read low; activity change, % (no concentration beside the values); 340,000 tested, 0.49% active; in the data active = activity change below about -65%; inconclusive = mostly about -30% to -63%; also: % is scaled to controls: 0 for no effect and ±100 for the full control effect
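Steps: dispense buffer (Tris pH 8.0, NaCl 300 mM, TCEP 1 mM, BSA, Tween 20); add 5X protein mix (GST-E1A, His-CtBP, 125 nM each); pin 23 nL compound; 2 h at 37 °C, dark; add 5X beads (50 ug/mL); 1 h; read.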
Starred values were filed as active, the others as inactive; ? = inconclusive; . = no result given; [ ] = another dose, or the depositor's remark. Hits are enriched below; roughly 10% of the tested compounds scored in any of these assays. Unless noted, calls follow the shape of the dose curve; as a rule, active = well fitted inhibition curve with a large enough effect; inconclusive = small, poorly fitted or top-dose-only effect; inactive = no such curve, though single readings can be large or run the other way.

SMILES | Six1-Eya2 blk | JMJD2A Tudor inh | HP1b binding inh | G9a inh | BAZ2B inh | CtBP-E1A inh
O=c1c2ccccc2nc(-c2ccco2)n1/N=C/c1ccccc1O | ? | -21% | 31% | 0%[59 µM] | 1% | -11
COc1cc2ncnc(NCc3ccccc3)c2cc1OC | -17 | -15%[11.4 µM] | 55% | 71µM* | 10% | 0
Cc1ccc(C(=O)NC(=S)N2CCN(C)CC2)cc1Br | 2 | -15% | 38% | 45µM* | -25% | 1
C=CCNC(=S)N1CCN(c2ncc3c(=O)c(C(=O)O)cn(CC)c3n2)CC1 | -7 | 50µM* | 22% | . | -38% | -11
O=C(Nc1ccc(Cl)cc1)OCCN1CCN(Cc2ccccc2)CCC1=O | . | . | . | 10%[59 µM] | . | .
O=C(O)CCCC(=O)NNc1ncnc2ccccc12 | 7 | 3.2µM* | 10% | 0%[59 µM] | 8% | 4
CCN(c1ccc(OC)cc1)S(=O)(=O)c1nnc(NC(=O)COc2ccc(C)cc2)s1 | 1 | -12% | 31% | . | -10% | .
CCOC(=O)c1[nH]c(C)c(CCC(=O)Nc2c(C)cc(C)cc2C)c1C | . | -11% | 5%[57 µM] | 8%[59 µM] | 2% | .
COCCn1nnnc1C(c1ccc(OC)cc1OC)N1CCN(c2ccccc2F)CC1 (stereo not drawn) | 3 | -18% | 21% | 56µM* | ? | 5
CCc1nnc(NC(=O)c2cccc(S(=O)(=O)N3CC(c4ccccc4)CC3=O)c2)s1 (stereo not drawn) | 4 | -11% | 44% | -1% | 11% | -8
CC1CN(CCS(=O)(=O)c2cc(Cl)ccc2Cl)CC(C)O1 (stereo not drawn) | -5 | 1% | 18% | -12% | 2% | 5
COc1cccc(-c2n[nH]c(=S)n2Cc2ccco2)c1OC | 2 | 7.9µM* | 14% | ? | -5% | -2
CCOc1ccc(CNc2ccc(N3CCN(Cc4ccccc4)CC3)cc2)cc1 | ? | 8.9µM* | ? | . | 8.9µM* | ?
CCOc1cc2[nH]c(=S)n(CCCN3CCOCC3)c(=O)c2cc1OCC | -2 | 56µM* | 9% | -47%[12.7 µM] | 1% | -1
CCOC(=O)c1ccc(NC(=O)CSc2nnc(CCc3ccc(C)o3)n2-c2ccccc2)cc1 | -12 | -17% | 12% | 45µM* | -29% | -7
CC(C)(O)c1ccccc1CC[C@@H](SCC1(CC(=O)O)CC1)c1cccc(/C=C/c2ccc3ccc(Cl)cc3n2)c1 | -10 | 79µM* | -5% | . | . | -4
CCOc1ccccc1CNC(=O)C1CCN(S(=O)(=O)c2c(C)noc2/C=C/c2ccccc2F)CC1 | . | -3% | 23%[57 µM] | 1%[59 µM] | -1% | .
CCc1nnc(SCC(=O)Nc2ccc(C(C)=O)cc2)nc1CC | 0 | -16% | -1% | -6%[12.7 µM] | 56µM* | -2
O=c1c(O)c(-c2ccc(O)c(O)c2)oc2cc(O)ccc12 | ? | -7% | 27% | . | . | -74*
CCOc1ccc(N(CC)C(=O)CSc2n[nH]c(-c3ccccc3)n2)cc1 | . | -8% | 11%[57 µM] | 6%[59 µM] | 0% | .
COc1ccc(Br)cc1/C=C/C(=O)NC(=S)Nc1ccc(Cl)c(C(=O)O)c1 | -3 | -30% | -5% | 32µM* | ? | .
CCOc1ccccc1NC(=O)c1cn(C2CCCC2)c(=O)c2c1c1ccccc1n2C | . | -5% | 64% | 10%[59 µM] | 13% | .
Nc1c(C(=O)NCCc2ccccc2)nnn1CC(=O)Nc1ccc(Cl)cc1 | . | -31% | -7% | -8%[59 µM] | 10%[57.1 µM] | .
COc1cc(C(=O)N2CCC(N3CCCCCC3)CC2)cc(OC)c1OC | 2 | 7.1µM* | ? | . | . | -2
COc1ccc(N=Cc2c(O)[nH]c3ccccc23)cc1 | -16 | -14% | 8% | -38%[59 µM] | -7% | -9
SMILES | Six1-Eya2 blk | JMJD2A Tudor inh | HP1b binding inh | G9a inh | BAZ2B inh | CtBP-E1A inh
Cc1cc(C)c2nc(C(F)(F)F)c(C#N)c(N)c2c1 | 7 | -5% | 26% | 16% | 10% | 4
Cc1ccc(OCC(O)CN2CCN(c3ccccn3)CC2)c(C)c1 (stereo not drawn) | -3 | -9% | 21% | 50µM* | -26% | -13
COc1ccc2nc(C)cc(SCC(=O)N/N=C/c3ccccc3)c2c1 | ? | -23%[57.1 µM] | 57% | ? | -1% | -21
O=C(Nc1nc(-c2ccccn2)cs1)c1ccccc1-n1cnnn1 | -91* | ? | -15% | 10µM* | 22µM* | -98*
Cc1cccc(CS(=O)(=O)CC2Nc3ccc(C(=O)NCc4ccccc4)cc3NC2=O)c1 (stereo not drawn) | . | -10% | -13% | ? | 3%[57.1 µM] | .
COC(=O)C1=CN(c2cccc(C)c2)C=C(C(=O)OC)C1c1cc(OC)c(O)c([N+](=O)[O-])c1 | -26 | 45µM* | ? | 13µM* | 28µM* | -20
CCOC(=O)C(=NCCCN(C)C)NNc1ccc(Br)cc1 | 6 | -11% | -3% | 7.1µM* | 4% | .
COc1ccc2[nH]c(=O)c(CNc3ccccc3OC)cc2c1 | -6 | ? | -15% | 35µM* | ? | -7
COc1ccc(/C=N/NC(=O)c2cc(-c3cccn3C)n[nH]2)cc1OC | ? | -12%[57.1 µM] | ? | 79µM* | 50µM* | ?
COc1ccc(Cl)cc1C(=O)C1CCCN(Cc2cnc(N3CCOCC3)s2)C1 (stereo not drawn) | -1 | 14µM* | ? | -25% | -31% | -14
Cc1c(-c2ccccc2)c(=O)oc2c(CN3CCN(C)CC3)c(O)ccc12 | . | -6% | 20% | -30%[59 µM] | 3% | .
Cc1cccc(C(=O)N2CCc3cc(CNC(=O)COc4ccc(Cl)cc4)ccc32)c1 | . | -24% | 26% | -22%[59 µM] | -8% | .
Cc1cc(C)nc(NC(=O)C2c3ccccc3Oc3ccccc32)n1 | -3 | -1% | 52% | 50µM* | -1% | -4
N#CC(C(=O)c1ccco1)c1ccccn1 (stereo not drawn) | -4 | -24% | 17% | 35µM* | 4% | 5
Cn1nnnc1Sc1ncnc2scc(-c3cccc(C#N)c3)c12 | . | -8% | . | . | . | .
N#Cc1c(SCC(=O)Nc2ccccc2C(F)(F)F)sc2c(O)cc(=O)[nH]c12 | -5 | -14% | 14% | -15%[59 µM] | -24% | 3
CCOC(=O)c1ccc(NC(=O)Cn2cc(C(=O)C3CC3)c3ccccc32)cc1 | . | 5% | 26% | -6%[59 µM] | 1% | .
CCOc1ccccc1C(=O)Nc1ccccc1C(N)=O | 1 | -12% | 18% | -31%[12.7 µM] | 13% | 1
CSc1oc(-c2ccccc2)nc1S(=O)(=O)c1ccc(C)cc1 | 22 | -6% | 72% | 56µM* | -23% | 35
O=C(COc1ccccc1F)Nc1ccc(Cl)c(-c2nc3ccccc3[nH]2)c1 | . | -6% | 52% | 3%[59 µM] | -19% | .
Cc1ccc(CNS(=O)(=O)c2c(C)nc3sc(C)cn3c2=O)cc1 | . | -6% | 26% | -32%[59 µM] | -11% | .
COc1ccc(CN2COc3ccc4c(C)cc(=O)oc4c3C2)cc1 | . | -10% | 17% | -35%[59 µM] | -6% | .
O=C(Nc1ccc(F)cc1F)c1cc(-c2ccc(Cl)cc2)on1 | . | 1% | 34% | 0%[59 µM] | 2% | .

Compound activity deposited in PubChem by National Center for Advancing Translational Sciences (NCATS).
